Records with an inconclusive call do not appear. Calls of active or inactive are those of the source. Unless noted, the call rests on the fitted dose curve; in most records, active means well fitted curve in the direction sought with a large enough effect; inconclusive means small, poorly fitted or top-dose-only effect, or another doubt; inactive means no such curve, though single readings can be large; an effect the other way counts as inactive or inconclusive.
What was measured:
[1] = qHTS profiling of the MIPE4 collection as inhibitors of Plasmodium falciparum (DD2) proliferation (AID 743345; call rule not given here); conditions: P. falciparum Dd2 in erythrocytes, SYBR Green DNA, 72 h; at 28.5 µM (top of the series) unless noted
Summary of the method: (§1)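 Parasite DNA was quantified by SYBR Green I fluorescence (ex 485, em 535 nm) after overnight lysis in saponin/Triton buffer at room temperature. Cultures at 0.3% parasitemia and 2.5% hematocrit were first exposed to compound for 72 h at 37 C; signals were normalised to artemisinin (0.29 uM) and vehicle wells.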

[2] = qHTS profiling of the MIPE4 collection as inhibitors of Plasmodium falciparum (DD2) proliferation (Rep 2) (AID 743346; call rule not given here); conditions: P. falciparum Dd2 in erythrocytes, SYBR Green DNA, 72 h; at 28.5 µM (top of the series) unless noted
Summary of the method: as §1

[3] = High-throughput drug toxicity screening in the BPDCN cell line Gen2.2 (AID 1224824; call rule not given here;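 further: cells exposed to compounds for 48 h before reading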); conditions: Gen2.2 BPDCN cells; at 45.8 µM (top of the series) unless noted
Summary of the method: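 CellTiter-Glo luminescence read after 48 h compound exposure at 37 C defines viability; percent activity set with DMSO as 100% and bortezomib (9.2 uM final) as 0%. 500 exponentially growing cells per well, RPMI plus 10% FBS.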

[4] = High-throughput drug toxicity screening in the BPDCN cell line Cal-1 (AID 1224825; call rule not given here); conditions: Cal-1 BPDCN cell viability, qHTS; at 45.8 µM (top of the series) unless noted
Summary of the method: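 CellTiter-Glo luminescence after 48 h compound exposure; percent activity scaled with DMSO as 100% and bortezomib (9.2 uM final) as 0%. Cal-1 cells seeded at 500/well in RPMI, 10% FBS, no phenol red.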

[5] = qHTS assay for measurement of the activity of small molecule inhibitors on Zika virus induced Caspase-3 activity in human iPSC derived neural progenitor cells (hNPCs) (AID 1224857); further: % of control where 0% means no effect; nearly all actives have a fitted effect of over 65% in size
Summary of the method: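 Pretreat hNPCs with compound 1 h; infect ZIKV 2 FFU/cell; 6 h 37 C, 5% CO2; Caspase-Glo 3/7, 30 min RT; luminescence; normalize to no-virus and virus-only wells.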

[6] = qHTS assay for measurement of the activity of small molecule inhibitors on Zika virus induced Caspase-3 activity in human astrocytoma cells (AID 1224859);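 further: plate controls were ZIKV-infected untreated cells for no effect and uninfected cells for full effect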
Summary of the method: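 Human SNB-19 astrocytoma cells in RPMI 1640 with 10% FBS receive compound one hour ahead of Zika virus at 2 FFU/cell. After 6 h infection, caspase-3/7 activity is detected by Caspase-Glo luminescence.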

[7] = qHTS Screen of the MIPE 4.0 Collection Against Ewings Sarcoma (RDES) (AID 1259252); further: nearly all actives have a fitted effect of over 35% in size; further: potency means the concentration at half of the fitted maximal effect
Summary of the method: (§2)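 Dose series incubated 48 h with cells in RPMI plus 5% FBS, glutamine and penicillin/streptomycin; cell viability then quantified via CellTiter-Glo.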

[8] = qHTS Screen of the MIPE 4.0 Collection Against Ewings Sarcoma (TC71) (AID 1259253); further: nearly all actives have a fitted effect of over 40% in size; further: potency means the concentration at half of the fitted maximal effect
Summary of the method: as §2

[9] = qHTS Screen of the MIPE 4.0 Collection Against Ewings Sarcoma (EW8) (AID 1259255); further: nearly all actives have a fitted effect of over 35% in size; further: potency means the concentration at half of the fitted maximal effect;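 on viability: 100% = DMSO-treated cells and 0% = medium-only wells without cells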
Summary of the method: as §2

[10] = qHTS Screen of the MIPE 4.0 Collection Against Ewings Sarcoma (TC32) (AID 1259256); further: nearly all actives have a fitted effect of over 45% in size; further: potency means the concentration at half of the fitted maximal effect
Summary of the method: as §2

[11] = qHTS profiling of the MIPE4 collection as inhibitors of Plasmodium falciparum (HB3) proliferation (AID 743347; call rule not given here;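 further: plate controls were DMSO vehicle wells for no effect and artemisinin wells for full effect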); conditions: P. falciparum HB3 in erythrocytes, SYBR Green DNA, 72 h; at 28.5 µM (top of the series) unless noted
Summary of the method: as §1

[12] = qHTS assay to identify small molecule inhibitors of chordoma cells - UCH-2 (AID 1259356); further: potency means the concentration at half of the fitted maximal effect
[13] = qHTS assay to identify small molecule inhibitors of chordoma cells - UCH-1 (AID 1259355); further: on the % scale 0 is the no-effect control and ±100 the full control effect; nearly all actives have a fitted effect of over 55% in size
Summary of the method: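 Screening used approved and investigational drugs in 15-point titration against 800 seeded cells per well. A fixed combination of auranofin with camptothecin, doxorubicin, rubitecan and topotecan followed compound addition, and growth was scored by CellTiter-Glo after 48hr.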

[14] = P-glycoprotein substrates identified in KB-3-1 adenocarcinoma cell line, qHTS therapeutic library screen (AID 1346986); conditions: KB-3-1 parental cells viability, CellTiter-Glo, 72 h; at 44.5 µM (top of the series); further: nearly all actives have a fitted effect of over 60% in size
Summary of the method: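 In 1536-well format, 500 cells/well received pinned compound titrations and were incubated 72 h, 5% CO2. Viability was read by CellTiter-Glo; cytotoxic if AC50 < 10 uM and efficacy >50%.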

Row | SMILES | parasite growth remaining, % of DMSO control (lower = more inhibition) [1] [%] | parasite growth, % of control (lower = inhibition) [2] [%] | cell viability, % of control (lower = more cytotoxic) [3] [%] | viability (% of control) [4] [%] | Potency [5] | Potency [6] | Potency [7] | Potency [8] | Potency [9] | Potency [10] | growth, % of control [11] [%] | Potency [12] | Potency [13] | outcome [14]
1 | C1CCC(C(CC2CCCCN2)C2CCCCC2)CC1 (configuration not stated) | 7.9 | 7.73 | 7.33 | 5.18 | inactive | inactive | 23.5 µM (active) | 13.2 µM (active) | 13.2 µM (active) | 16.6 µM (active) | – | – | – | –
2 | CC(C)(C)NC(=O)[C@H]1CC[C@H]2[C@@H]3CC[C@H]4NC(=O)C=C[C@]4(C)[C@H]3CC[C@]12C | 91.7 | 53 | 25.5 | 4.87 | inactive | inactive | 1.05 µM (active) | 1.32 µM (active) | 5.9 µM (active) | 3.72 µM (active) | 72.9 | – | – | –
3 | O=C(O)c1ccc(-n2nc(-c3ccccc3O)nc2-c2ccccc2O)cc1 | 107 | 34.2 | 142 | 25.8 | inactive | inactive | 20.9 µM (active) | 14.8 µM (active) | 20.9 µM (active) | – | – | – | – | –
4 | Nc1[nH]c(=O)ncc1F | 104 | 158 | 87.4 | 22.3 | inactive | inactive | inactive | 18.7 µM (active) | inactive | – | 699 | inactive | – | –
5 | N[C@@H](C(=O)N[C@@H]1C(=O)N2C(C(=O)O)=C(Cl)CS[C@H]12)c1ccccc1 | 96.8 | 115 | 133 | 108 | inactive | inactive | inactive | inactive | inactive | – | 97.6 | inactive | – | –
6 | CCC(=O)O[C@]1(C(=O)CCl)[C@@H](C)C[C@H]2[C@@H]3CCC4=CC(=O)C=C[C@]4(C)[C@@]3(F)[C@@H](O)C[C@@]21C | 55.4 | 8.54 | 44.1 | 47.1 | inactive | inactive | inactive | inactive | inactive | – | 8.53 | inactive | – | –
7 | C[C@@H](NCCCc1cccc(C(F)(F)F)c1)c1cccc2ccccc12 | 18.5 | 10.9 | 264 | 110 | inactive | inactive | inactive | 1.48 µM (active) | inactive | – | – | 25.9 µM (active) | – | –
8 | NC(=O)c1ccc2[nH]ccc2c1 | 90.8 | 122 | 140 | 90.6 | inactive | inactive | inactive | inactive | inactive | inactive | – | – | – | –
9 | Cc1nnc(C(=O)NC(C)(C)c2nc(C(=O)NCc3ccc(F)cc3)c(O)c(=O)n2C)o1 | 91.4 | 81.9 | 126 | 134 | inactive | inactive | inactive | inactive | inactive | inactive | 79.5 | – | – | –
10 | Cc1cccc(N(C)C(=S)Oc2ccc3ccccc3c2)c1 | 84.1 | 51.6 | 227 | 79.3 | inactive | inactive | inactive | inactive | inactive | – | – | inactive | inactive | inactive
11 | CCOc1cc(N)c(Cl)cc1C(=O)NCC1CN(Cc2ccc(F)cc2)CCO1 (configuration not stated) | 101 | 178 | 376 | 98.6 | inactive | inactive | inactive | inactive | inactive | inactive | 99 | – | – | –
12 | COc1ccc2cc3[n+](cc2c1OC)CCc1cc2c(cc1-3)OCO2 | 6.26 | 13.4 | 19.2 | 7.43 | inactive | inactive | 8.33 µM (active) | 5.9 µM (active) | 11.8 µM (active) | 7.43 µM (active) | 4.47 | – | – | –
13 | CCCOc1ccc(C(=O)OCCN(CC)CC)cc1N | 88.7 | 111 | 177 | 105 | inactive | inactive | inactive | inactive | inactive | inactive | 63.6 | – | – | –
14 | CC(C)OC(=O)OCOP(=O)(CO[C@H](C)Cn1cnc2c(N)ncnc21)OCOC(=O)OC(C)C | – | – | 162 | 42.8 | inactive | inactive | inactive | 18.7 µM (active) | 23.5 µM (active) | – | – | – | – | inactive
15 | CNS(=O)(=O)Cc1ccc2[nH]cc(CCN(C)C)c2c1 | 70.9 | 75.7 | 219 | 117 | inactive | inactive | inactive | inactive | inactive | – | 17.2 | – | inactive | –
16 | CN(C)CCc1c[nH]c2ccc(C[C@H]3COC(=O)N3)cc12 | 92.5 | 73.2 | 88.7 | 99.9 | inactive | inactive | inactive | inactive | inactive | – | 91.4 | inactive | – | –
17 | CCCN[C@H]1CCc2nc(N)sc2C1 | 92.8 | 8.29 | 133 | 78 | inactive | inactive | inactive | inactive | inactive | – | 6.99 | – | inactive | –
18 | O=C(O)CSCC(=O)NC1CCSC1=O (configuration not stated) | 139 | 124 | 118 | 112 | inactive | inactive | inactive | inactive | inactive | – | 99.2 | – | – | inactive
19 | Cc1ccc(S(=O)(=O)N[C@@H](Cc2ccccc2)C(=O)CCl)cc1 | 91.3 | 79.2 | 4.27 | 3.45 | inactive | inactive | 26.4 µM (active) | 18.7 µM (active) | 16.6 µM (active) | 14.8 µM (active) | – | – | – | –
20 | CO[C@@H]1[C@@H](OC(N)=O)[C@@H](O)[C@H](Oc2ccc3c(O)c(NC(=O)c4ccc(O)c(CC=C(C)C)c4)c(=O)oc3c2C)OC1(C)C | 75.8 | 39.2 | 13.9 | 44 | inactive | inactive | 5.9 µM (active) | 4.69 µM (active) | 2.09 µM (active) | – | 45.7 | inactive | – | –
